PubChem BioAssay AID623868 (Vanderbilt High Throughput Screening Facility, 2012)
About 760 (36%) of roughly 2,100 compounds were called active. Not all results are given here. Unmarked numbers belong to inactive results.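 Rule for the calls: active = thallium-flux fluorescence traces judged by eye to show enhanced or reduced glutamate response, manual score 1 or -1, so both directions (some results past the limit were not filed as active); inactive = the rest, including fluorescent or raised-baseline compounds.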

experiment: non-GIRK thallium flux modulation in mGlu8 cells, confirmation, counter-screen for GIRK activator project, cell-based, HEK-293 rmGlu8, no GIRK (AID 623868); conditions: thallium flux fluorescence, at 10 µM, actives lie on both sides, codes: 1 enhancer, -1 blocker, 0 none, thallium stimulus containing EC20 glutamate;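 note: extra codes mark interference with 3 for fluorescent and 4 for baseline rise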

SMILES	manual score
COC(=O)CSC1=NS(=O)(=O)c2ccccc21	0
O=C(CCc1nc(-c2ccccc2F)no1)NCCN1CCN(Cc2ccccc2)CC1	0
Cn1c(=O)c(NCCO)c2c3c(cccc31)C(=O)c1ccccc1-2	3
CCNC(=S)Nc1scc(-c2ccccc2)c1C(=O)OCC	1 (active)
CCCCn1c(=O)nc2n(-c3ccccc3)c3ccccc3cc-2c1=O	0
CC(C)n1c(CCC(=O)O)ccc1-c1ccccc1	0
CC1CCc2c(sc(NS(=O)(=O)c3ccccc3)c2C(=O)OC(C)C)C1 (stereo unspecified)	1 (active)
CCN(CC)c1ccc(/C=C2/C(=O)c3ccc(C(=O)O)cc3C2=O)cc1	3
O=C1CN(C(=O)CSc2nc3ccccc3c(=O)n2Cc2ccc(F)cc2)c2ccccc2N1	1 (active)
CSc1nc(-c2ccccc2)[nH]c(=S)c1C(C)=O	1 (active)
O=C(CSc1nc(O)cc(=O)n1-c1ccccc1)N1CCCCC1	2
COC(=O)c1c(NC(=O)CSc2nnc(-c3cccnc3)n2Cc2ccco2)sc(C)c1C	-1 (active)
Fc1ccc2nc(-c3ccccc3)nc(SCc3nnc(-c4ccccc4)o3)c2c1	1 (active)
CCOC(=O)Cc1csc(NC(=S)NC(=O)C(C)(C)C)n1	1 (active)
Cn1ncc2cc(NC(=S)NC(=O)c3ccccc3)ccc21	1 (active)
CC(=O)Oc1ccc(N(C(C)=O)S(=O)(=O)c2cccs2)c2ccccc12	0

SMILES	manual score
CCNS(=O)(=O)c1cc(S(C)(=O)=O)ccc1Cl	0
CCOC(=O)CSc1nc(C)c2cc(OC)ccc2n1	0
CC1(C)CC(=O)C2=C(C1)N(c1ccccc1)C(N)=C(C#N)C2c1ccsc1 (stereo unspecified)	-1 (active)
CC(C)CCNC(=O)C(C)N(Cc1ccc(F)cc1)C(=O)c1ccc(CN2CCCCC2)o1 (stereo unspecified)	0
COC(=O)c1ccc2c(=O)n(C3CCCCC3)c(SCC#N)nc2c1	0
CCc1ccc2c(c1)c(N=NC1=NC(=O)CS1)c(O)n2CC	1 (active)
CCCN(CCC)CCCNC(=O)c1cc2c(=O)n(C)c3ccccc3c2n1C	0
FC(F)(F)c1cnc(NNC(=S)Nc2ccc(Cl)cc2)c(Cl)c1	1 (active)
CNC(=O)c1ccc2nc(NC(C)=O)sc2c1	0
FC(F)(F)Oc1ccc(NC(=S)NCc2ccccc2)cc1	0
Cc1cccn2c(=O)c(/C=N/O)c(N3CCCC3)nc12	0
O=C(c1cccc(F)c1)N1CCN(Cc2ccco2)CC1	0
CC(C)c1cc(C(F)(F)F)n2nc(C(=O)Nc3ccc4c(c3)OCO4)cc2n1	0
N#Cc1c(N2CCN(C(=O)c3ccccc3)CC2)nc(-c2ccccc2)c2c1CCCC2	0
CC(C)c1nc(N2CCOCC2)c(C#N)c2c1CCCC2	0
